# Most compounds without a hit are left out; they make up all but 1.5% or so of the library.
# AID504770: growth inhibition of E. coli YBA685, primary screen, V. cholerae RctB inhibitors; E. coli YBA685 rctB-dependent plasmid, OD600 growth, 3 h; stronger effect = lower value; z-score (test concentration not listed); actives 0.27% (n = 130,000); AID 504770, 2011; in the data active = z-score below about -2, passing the limit was not always enough
# PV pol inh: poliovirus RdRp elongation inhibitors, primary screen, biochemical, fluorescence polarization, total intensity; Genome polyprotein (Poliovirus type 1 (strain Mahoney)), P03300; poliovirus polymerase elongation; stronger effect = lower value; % elongation, % (compound at 16.7 µg/mL); actives 0.66% (n = 150,000); in the data active = % elongation below about 90%
# Target sequence (P03300 1749-2209 limits assumed): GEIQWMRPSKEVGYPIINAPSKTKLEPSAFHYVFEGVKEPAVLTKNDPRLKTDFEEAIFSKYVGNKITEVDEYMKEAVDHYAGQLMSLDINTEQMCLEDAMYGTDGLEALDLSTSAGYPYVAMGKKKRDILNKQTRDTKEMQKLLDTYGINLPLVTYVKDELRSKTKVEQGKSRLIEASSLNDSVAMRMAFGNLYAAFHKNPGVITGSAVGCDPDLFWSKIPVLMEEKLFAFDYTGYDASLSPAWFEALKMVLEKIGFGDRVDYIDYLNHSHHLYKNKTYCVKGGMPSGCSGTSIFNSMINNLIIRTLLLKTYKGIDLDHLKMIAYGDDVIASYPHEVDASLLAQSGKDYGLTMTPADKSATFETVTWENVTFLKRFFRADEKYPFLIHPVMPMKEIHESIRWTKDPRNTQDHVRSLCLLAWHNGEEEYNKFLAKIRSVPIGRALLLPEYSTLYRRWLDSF
# MenB inh: M. tuberculosis MenB inhibitors, primary screen, biochemical, absorbance | actives 0.43% (n = 100,000) | 1,4-dihydroxy-2-naphthoyl-CoA synthase (Mycobacterium tuberculosis (strain ATCC 25618 / … | MenB enzyme assay, absorbance read-out | inhibition, % (test concentration not listed); in the data active = inhibition above about 21%, passing the limit was not always enough
# MbtI inh: MbtI salicylate synthase inhibitors, primary screen, biochemical, fluorescence intensity | P9WFX0 | purified MbtI enzyme, fluorescence intensity read-out | inhibition, % (concentration not given with the values) | actives 0.89% (n = 100,000) | AID 493033, 2011; in the data active = inhibition mostly above about 56%, no sharp cut-off; inactive = mostly below about 77%
# Numbers stand for hits; 0 = inactive; - = no result shown.
SMILES,AID504770,PV pol inh,MenB inh,MbtI inh
CCOc1ccc(S(=O)(=O)N=C2C=CC(=O)C=C2)cc1,0,0,0,93
CCOc1ccc2c(c1)[nH]c(=S)n2C,0,0,0,78
CCOC(=O)c1c(NC(=O)c2cc(-c3ccc(OC)c(OC)c3)on2)sc2c1CCCC2,-,0,-,-
CCN1CN=C(Nc2nc(C)c3cc(C)ccc3n2)NC1,0,0,0,0
CSc1ccc(S(=O)(=O)N(C)C)cc1,0,0,0,0
CCN(CC)S(=O)(=O)c1ccc(Cl)c(C(=O)Oc2ccc(C)c(C)c2)c1,0,45.0,0,0
CCOC(=O)CC(=O)c1c[nH]c2ccccc12,-2.2,0,0,-
COC(=O)C1=C(Nc2ccccc2NC(=O)c2ccccc2C(=O)O)CSC1,0,0,0,0
O=C1c2ccccc2-c2onc3c(Cl)ccc1c23,0,0,0,0
O=C(Nc1nc(CSc2nc3ccccc3s2)cs1)C1CC1,0,83.0,0,0
Cc1cc(C)c(S(=O)(=O)N(CCC(C)C)S(=O)(=O)c2ccccc2C#N)c(C)c1,-4.1,0,0,0
CCO/C=C1/C(=O)NC(=O)c2ccccc21,0,0,0,0
O=C1COc2ccc(C(=O)CSC(=S)N3CCCC3)cc2N1,0,81.0,0,0
Cc1ccccc1Nc1nc(N)nc(COC(=O)CCCN=C2NS(=O)(=O)c3ccccc32)n1,0,86.0,0,0
CCOC(=O)c1[nH]nc(C(=O)c2ccccc2)c1-c1ccccc1,0,-,-,0
O=C(CSc1nc2ccccc2s1)NNc1ncnc2c1cnn2Cc1ccccc1,0,0,0,56
CN(C)S(=O)(=O)N=C1C=CC(=NS(=O)(=O)N(C)C)C=C1,0,88.0,0,0
Cc1nc(Cc2nnc(SCC(=O)NC(C)(C)C)o2)cs1,0,0,0,0
Cc1nc2cccnc2n1CCNC(=O)Nc1cccc2ccccc12,0,0,27,0
CC(=O)C1=C(c2ccc(Cl)c(Cl)c2)N(C(C)=O)n2c(C)nnc2S1,-,0,-,-
Cc1noc(C)c1-n1sc(=O)n(CC2CC2)c1=O,0,0,0,99
Cc1[nH]n(-c2ccccc2)c(=O)c1Sc1ccc(Cl)cc1,0,0,0,0
O=c1cccc2n1CC1CC2CN(c2nc(N3CCCCC3)nc(N3CCCCC3)n2)C1 (stereo not given),-2.7,0,0,0
CC(=O)C1=C(c2ccc(Cl)c(Cl)c2)N(C(C)=O)n2cnnc2S1,-,86.0,-,-
COC(=O)C(C)N(C#N)c1nc(C)cc(C)n1 (stereo not given),0,-,-,0
SMILES,AID504770,PV pol inh,MenB inh,MbtI inh
COc1ccc(C(C(=O)NCc2ccccc2)N(Cc2ccco2)C(=O)c2cnccn2)cc1 (stereo not given),0,0,36,0
CCCCCCCc1c(COC)[nH]c(=S)[nH]c1=O,0,0,0,55
COc1ccc(-c2nc(N)s[n+]2-c2ccccc2)cc1,0,0,-,98
CCn1c(=S)[nH]c2ccccc21,0,0,0,0
O=C(O)c1cccnc1SC1CC(=O)N(c2ccc(Cl)cc2)C1=O (stereo not given),0,0,0,66
O=C(O)Cc1c(-c2ccc(Cl)cc2)nc2ccccc2c1C(=O)O,0,-,-,-
COc1cc(/C=N/NC(N)=O)cc2sc(=O)oc12,0,0,0,81
CC(C)(C)c1cc(N)n(-c2ccccc2)n1,0,0,-,0
CC(=O)n1c2ccccc2c2nc(N)sc21,0,81,0,0
O=C1C(SCCO)=C(SCCO)C(=O)c2ccccc21,-,0,0,91.5
CCOC(=O)C1C(=O)C=C(c2ccco2)CC1c1ccc(CC)cc1 (stereo not given),0,0,0,0
O=C(Oc1ccc(O)cc1)C12CC3CC(CC(C3)C1)C2,0,0,0,97
COc1ccccc1Nc1nn(CN2CCCCC2C)c(=S)s1 (stereo not given),0,0,0,100
CCc1nccn1C(=O)CCCC(=O)O,0,0,0,0
CCN(CC)C(=O)c1cc(-c2ccc(C)cc2)on1,0,0,0,-
Cc1cc2[nH]c(=O)c(=O)[nH]c2cc1S(=O)(=O)N1CCCCC1,-2.5,0,0,0
S=C(Nc1ccc(Cl)cc1)NN1CCOCC1,0,0,0,0
C1COCCNCCOCCN1,0,88,0,0
N#Cc1c(-c2cccs2)cc(-c2ccc(C(=O)O)cc2)nc1SCc1cccs1,0,78,0,-
CSc1nc2ccc(NC(=O)c3ccc(N(C)C)cc3)cc2s1,0,-,-,-
N#C/C(=C(/O)C1CC1)c1nc2ccccc2s1,0,0,-,92
CC1(NS(C)(=O)=O)CC=CC1,0,0,29,0
CCS(=O)(=O)c1ccc2oc(SCC(=O)NCc3ccccc3)nc2c1,0,0,0,0
Cc1cc(NC(=O)CCc2ccccc2)no1,0,-,-,-
COC(=O)c1cc(-c2ccc(Cl)cc2)on1,0,0,0,-
SMILES,AID504770,PV pol inh,MenB inh,MbtI inh
CO[C@@H]1[C@H](OC(N)=O)C(O)[C@H](Oc2ccc3c(O)c(NC(=O)c4ccc(O)c(CC=C(C)C)c4)c(=O)oc3c2C)OC1(C)C (stereo not given in full),-,101,0,0
COc1ccccc1N1C(=O)C=CC1=O,0,0,-,98
OC(COCC1CC=CCC1)CN(Cc1ccccc1)Cc1ccccc1 (stereo not given),0,86,0,-
O=C(OCc1cc(=O)oc2cc(O)ccc12)c1nc(Cl)ccc1Cl,0,88,0,0
CC(=O)Oc1ccc(-c2ccc(C(=O)O)cc2)cc1Cl,0,0,-,85
NNc1nnc(-c2ccccc2)c(-c2ccccc2)n1,0,0,0,72.9
O=C(Cn1c(=O)c(CNc2ccccc2)cc2cc3c(cc21)OCCO3)Nc1ccccc1Cl,-,51.0,-,-
CC(C)n1c2ccccc2c2n[nH]c(=S)nc21,0,0,0,0
CC(C)CNC(=O)c1ccccc1S(=O)(=O)N1CCCCC1,0,0,0,93.6
CCOC(=O)C1=NN(c2ccccc2)C(=O)/C1=C\c1ccc(N(C)C)cc1,0,0,0,98.0
CCc1ccccc1NCc1c(CO)cnc(C)c1O,0,0,0,0
NC(=O)c1cc(S(=O)(=O)NCc2ccccc2)cs1,-,-12,-,-
CSc1ccc(NC(=O)C2CC(O)CN2C(=O)Nc2ccccc2)cc1 (stereo not given),0,0,0,0
CN(c1ccccc1)S(=O)(=O)c1ccc(Cl)cc1,0,0,0,-
Nc1nnc2cc(C(=O)c3cc(F)ccc3O)cnn12,0,0,0,0
CC(=O)Nc1sc2c(c1C(c1cccnc1)N1CCN(C)CC1)CCCC2 (stereo not given),0,0,0,0
O=C1CC(Nc2ccccc2)C(=O)N1c1ccccc1Cl (stereo not given),0,0,0,-
CCCCN1C(=O)c2ccc(C(=O)OCC(=O)c3ccc(CNC(C)=O)o3)cc2C1=O,0,0,0,0
O=C(O)C1CC(c2ccccc2O)=NO1 (stereo not given),0,0,0,0
N/C(Cc1nc2ccccc2[nH]1)=N\O,0,0,43.8,0
CCOC(=O)C1=C(C)OC2(O)c3ccccc3C(=O)C12O (stereo not given),0,56.0,0,0
S=C(NCc1ccco1)Nc1ccccc1,0,0,37,0
COC(=O)c1c(Cc2cccc(C(F)(F)F)c2)c[nH]c1C,0,-,0,0
Cc1ccc(S(=O)(=O)Nc2ccccc2C(=O)NCc2ccco2)cc1,0,0,0,0

# High-throughput results: PubChem BioAssay, ICCB-Longwood Screening Facility, Harvard Medical School
